Data taken from PubChem BioAssay (NCATS).
Inconclusive results are not listed. Unmarked numbers belong to inactive results. Active and inactive are the calls of the source. Calls follow the shape of the dose curve; as a rule, active = well fitted cell-killing curve with a large enough effect; inconclusive = small, poorly fitted or top-dose-only effect, or effect the other way; inactive = no such curve, though single readings can be large or run the other way. Peptide text beside a SMILES is read from it.

Assay: Quantitative High-Throughput drug screen in 47 multiple myeloma cell lines against the NCATS MIPE library collection: KMS27_JCRB cell viability assay (AID 1918970); also: nearly all actives have a fitted effect of over 30% in size
Details: KMS27 myeloma cells, CellTiter-Glo ATP viability, 48 h; series mostly up to 45.8 µM; viability (% of DMSO): at the top concentration
Description: PI: Beverly A. Mock Ph.D.
Laboratory of Cancer Biology and Genetics,
Center for Cancer Research, National Cancer Institute,
National Institute of Health, Bethesda, Maryland
Drug resistance and disease progression are common in multiple myeloma (MM) patients, underscoring the need for new therapeutic combinations. […] We hypothesized that effective combinations would reduce MYC expression and enhance p16 activity. […] These preclinical data identify potentially useful drug combinations for evaluation in drug-resistant MM and reveal potential mechanisms of combined drug sensitivity.
Described herein is the primary MIPE qHTS used to cherrypick compounds. Validated compounds were then further tested for potential synergistic activiy.
[1] Peat TJ, Gaikwad SM, Dubois W, Gyabaah-Kessie N, Zhang S, Gorjifard S, Phyo Z, Andres M, Hughitt VK, Simpson RM, Miller MA, Girvin AT, Taylor A, Williams D, D'Antonio N, Zhang Y, Rajagopalan A, Flietner E, Wilson K, Zhang X, Shinn P, Klumpp-Thomas C, McKnight C, Itkin Z, Chen L, Kazandijian D, Zhang J, Michalowski AM, Simmons JK, Keats J, Thomas CJ, Mock BA. Drug combinations identified by high-throughput screening promote cell cycle transition and upregulate Smad pathways in myeloma. […] Epub 2023 Jun 24. PMID: 37356470; PMCID: PMC10408729.
SEQUENCE No. (e.g., 1, 2, 3, etc.); […] (e.g., Cells, Incubation, Reagent, etc.); VALUE and DESCRIPTION.
1; Cells; 5 uL; white, solid bottom 1536-well Greiner assay plate.
2; Compounds; 23 nL; Kalypsis pin tool (Wako USA) equipped with a 1536-well pin head to transfer to the assay plates.
3; Incubation; 48 hours; 37C incubation.
4; Reagent;5uL; CellTiter Glo (Promega).
5; Detector; 425V; Luminescence; Viewlux PerkinElmer.
NOTES (numbers refer to Sequence numbers above)
1. The cell-based screening methods employed in this study were like those previously published. Briefly, the corresponding myeloma cell lines were screened in 1,536-well plates with 500 cells, 5-uL per well for inhibition of cell viability (assessed by measuring ATP levels with CellTiterGlo).
2. NCATS MIPE 4.0 library of approved and investigational drugs were added using the Kalypsis pin tool. Wells treated with DMSO only for 100% viability and media only wells for 0% viability were used as controls.
3. The assay plates were covered and incubated for 48 hours in a 37C, 5% CO2 incubator with controlled humidity.
4. After 48 hours, CellTilter-GloTM luminescent substrate mix (Promega) reagent was added to the assay plate and plates we incubated for 5 min at room temperature.
5. Signal was measured as median relative luminescence units on a ViewLux (PerkinElmer) multiplate reader.
[1] Heske CM, Davis MI, Baumgart JT, Wilson K, Gormally MV, Chen L, Zhang X, Ceribelli M, Duveau DY, Guha R, Ferrer M, Arnaldez FI, Ji J, Tran HL, Zhang Y, Mendoza A, Helman LJ, Thomas CJ. Matrix Screen Identifies Synergistic Combination of PARP Inhibitors and Nicotinamide Phosphoribosyltransferase (NAMPT) Inhibitors in Ewing Sarcoma. Clin Cancer Res. 2017 Dec 1;23(23):7301-7311. doi: 10.1158/1078-0432.CCR-17-1121. Epub 2017 Sep 12. PMID: 28899971; PMCID: PMC6636827.
Potency is read from the fitted curve at half-maximal effect.

Compound | Potency | viability (% of DMSO)
O=c1ccc2ccc(O)c(O)c2o1 | 18.7 µM (active) | –
O=C(NCC1CCCCN1)c1cc(OCC(F)(F)F)ccc1OCC(F)(F)F (stereo not given) | 0.526 µM (active) | –
COC(=O)[C@H](Cc1ccccc1)NC(=O)[C@@H](N)CC(=O)O (H-Asp-Phe-OMe) | – | 123%
C[C@H](Cc1ccc(O)c(O)c1)[C@@H](C)Cc1ccc(O)c(O)c1 | 9.35 µM (active) | –
COc1c2occc2cc2ccc(=O)oc12 | – | 124%
COCCCN1CCC(NC(=O)c2cc(Cl)c(N)c3c2OCC3)CC1 | 18.7 µM (active) | –
O=C1CCc2ccc(OCCCCN3CCN(c4cccc(Cl)c4Cl)CC3)cc2N1 | – | 123%
Oc1ccc(OCc2ccccc2)cc1 | – | 101%
CCOC(=O)C1=C[C@@H](OC(CC)CC)[C@H](NC(C)=O)[C@@H](N)C1 | – | 113%
N=C(N=C(N)N)N1CCOCC1 | – | 116%
Cc1cc2c(s1)Nc1ccccc1N=C2N1CCN(C)CC1 | – | 110%
CCCCCCCCCCCCCCCCCCCCCCO | – | 113%
Cc1ccc(S(=O)(=O)NC(=O)NN2CC3CCCC3C2)cc1 (stereo not given) | 20.9 µM (active) | –
O=C(O)c1cccnc1Nc1cccc(C(F)(F)F)c1 | – | 92.2%
CCC[C@@H]1C[C@@H](C(=O)N[C@@H]([C@H]2O[C@H](SC)[C@H](O)[C@@H](O)[C@H]2O)[C@@H](C)O)N(C)C1 | – | 110%
COC(=O)N[C@H](C(=O)N[C@@H](Cc1ccccc1)[C@@H](O)CN(Cc1ccc(-c2ccccn2)cc1)NC(=O)[C@@H](NC(=O)OC)C(C)(C)C)C(C)(C)C | – | 132%
NC(=NCc1ccccc1)NC(=O)c1nc(Cl)c(N)nc1N | 33.2 µM (active) | –
C[Se]CCC(N)C(=O)O (stereo not given) | – | 115% [at 92.2 µM]
COC1=C(OC)C(=O)C(CCCCCCCCCCO)=C(C)C1=O | 18.7 µM (active) | –
Cc1nc(-c2ccc(OCC(C)C)c(C#N)c2)sc1C(=O)O | – | 109%

Compound | Potency | viability (% of DMSO)
Cc1nc(Nc2ncc(C(=O)Nc3c(C)cccc3Cl)s2)cc(N2CCN(CCO)CC2)n1 | 10.5 µM (active) | –
CC[C@]1(O)C[C@H]2CN(CCc3c([nH]c4ccccc34)[C@@](C(=O)OC)(c3cc4c(cc3OC)N(C=O)[C@H]3[C@@](O)(C(=O)OC)[C@H](OC(C)=O)[C@]5(CC)C=CCN6CC[C@]43[C@@H]65)C2)C1 | 0.0166 µM (active) | –
O=P(O)(O)C(O)(Cn1ccnc1)P(=O)(O)O | – | 111% [at 23.2 µM]
Nc1ccc(S(N)(=O)=O)cc1 | – | 137%
COc1ccccc1N1CCN(CCN(C(=O)C2CCCCC2)c2ccccn2)CC1 | 9.35 µM (active) | –
CN(C)CCCC1(c2ccc(F)cc2)OCc2cc(C#N)ccc21 (stereo not given) | – | 119%
Cc1cc(Cl)ccc1OCCCC(=O)NO | 3.32 µM (active) | –
CC(S)C(=O)NCC(=O)O (stereo not given) | – | 139%
COc1cc2c(N3CCN(C(=O)Nc4ccc(OC(C)C)cc4)CC3)ncnc2cc1OCCCN1CCCCC1 | – | 104%
C[C@H](Cn1cnc2c(N)ncnc21)OCP(=O)(O)O | – | 142%
O=C1c2ccccc2-c2n[nH]c3cccc1c23 | 2.96 µM (active) | –
Nc1nc(OCc2ccccc2)c2[nH]cnc2n1 | 14.8 µM (active) | –
COc1c(O)cc2c(c1O)[C@@H]1O[C@H](CO)[C@@H](O)[C@H](O)[C@H]1OC2=O | – | 96.7%
Nc1nc(N)c(N=O)c(OCC2CCCCC2)n1 | 6.62 µM (active) | –
Nc1ncn([C@H]2C[C@H](O)[C@@H](CO)O2)c(=O)n1 | – | 108%
COCCCOc1ccnc(CS(=O)c2nc3ccccc3[nH]2)c1C (stereo not given) | – | 97.4%
C[C@@H](c1ncncc1F)[C@](O)(Cn1cncn1)c1ccc(F)cc1F | – | 127%
CN(C)CCc1c[nH]c2ccc(Cn3cncn3)cc12 | 16.6 µM (active) | –
O=c1c(O)c(-c2cc(O)c(O)c(O)c2)oc2cc(O)cc(O)c12 | – | 88%
CNC[C@H](O)c1ccc(O)c(O)c1 | – | 108% [at 92.2 µM]
